Sampled rows, rich in hits. Any-hit rate of the full collection: about 3.5%.
Autofluor counter: flagged as autofluorescent in microsphere protease counterscreen; compound autofluorescence counterscreen, microsphere flow cytometry; hits give high values; fluorescence intensity (test concentration not listed); 360,000 compounds, 3.1% hits; AID 624483; in the data active = fluorescence intensity above about 16000; inconclusive = no clear call, values can overlap the other calls
Anthrax LF inh2: Bacillus anthracis LF protease inhibitors, primary screen, biochemical, multiplex microsphere, MLPCN library. Lethal factor (Bacillus anthracis), P15917. multiplex microsphere protease cleavage assay. inhibition, % at 10 µM. 360,000 compounds, 0.12% hits. AID 588501, 2011; note: plate controls were buffer without enzyme for full effect and enzyme alone for no effect
BoNT A protease: BoNT/A light chain protease inhibitors, primary screen, biochemical, flow cytometry, MLPCN library; 360,000 compounds, 0.17% hits; inhibition, % at 10 µM; multiplex microsphere protease substrate cleavage; Botulinum neurotoxin type A light chain protease (Clostridium botulinum A str. ATCC 3502); note: plate controls were buffer without enzyme for full effect and enzyme alone for no effect
BoNT-F LC inh: BoNT/F light chain protease inhibitors, primary screen, biochemical, flow cytometry, MLPCN library. Botulinum neurotoxin type F light chain protease (Clostridium botulinum). Multiplex microsphere protease cleavage assay. inhibition, % at 10 µM. 360,000 compounds, 0.22% hits. AID 588497, 2011; in the data active = inhibition above about 35%, passing the limit was not always enough; inconclusive = no clear call, values can overlap the other calls; note: plate controls were buffer without enzyme for full effect and enzyme alone for no effect
* hit, by the source's call; ? = inconclusive. Cut-off read from the data, not from the text of the source, unless noted: active = inhibition above about 30%; inconclusive = no clear call, values can overlap the other calls; inactive = below that.

SMILES	Autofluor counter	Anthrax LF inh2	BoNT A protease	BoNT-F LC inh
O=C(O)c1c2c(nc3ccc(F)cc13)CCC2	20799*	0	6	6
C[C@H](CO)N1C[C@H](C)[C@@H](CN(C)S(=O)(=O)c2cn(C)cn2)OCc2cnnn2CCCC1=O	3531	-3	0	2
COC(=O)/C(C#N)=C/c1c(Oc2cccc(C)c2C)nc2ccccn2c1=O	3950	3	?	?
COc1c(F)c(F)c(C(=O)Nc2ccc(N3CCN(C(C)=O)CC3)c(Cl)c2)c(F)c1F	17323*	-5	?	-7
Cc1ccc(NC(=O)CS(=O)CC(=O)NC(C)CCc2ccco2)cc1Cl (stereo not drawn)	23396*	-2	1	0
Cc1ccc2cc(C(c3nnnn3C3CCCC3)N3CCOCC3)c(=O)[nH]c2c1C (stereo not drawn)	9655	14	1	3
Cc1ccc(CNc2ncccc2-c2nc3cc(Cl)ccc3o2)cc1	22598*	0	1	0
COc1ccc(CC(C)NCC(O)c2ccc(O)c(NC=O)c2)cc1 (stereo not drawn)	2905	-3	0	2
CN(C)CCO/N=C(\c1ccc(Br)cc1)c1cccnc1	21777*	-50	-82	?
CC1CCN(S(=O)(=O)c2ccc(NC(=O)Cn3nnc(-c4ccccc4)n3)cc2)CC1	19646*	-10	1	0
CC(=Nc1ccccc1)C1=C(O)C(Cc2ccccc2)NC1=O (stereo not drawn)	4109	1	1	6
CSc1nc2c(=S)[nH]c(=S)[nH]c2s1	4201	1	1	0
CCCCN(CCCC)C1=Nc2ccccc2N/C1=C(/C#N)C(=O)OCC	2940	40*	65*	34
CC1(C)CC(=O)C=C(Nc2ccc(Br)cn2)C1	13373	-3	-2	-20
CCOc1ccc(-c2nnc3n2N=C(c2ccc(OC)cc2)CS3)cc1	19797*	4	6	10
NC(=O)c1ccccc1NC(=O)Nc1cccc(Cl)c1	20064*	1	-1	-6
Clc1ccc(Cl)c(-c2ccc(/C=N/c3ncn[nH]3)o2)c1	22627*	-12	?	1
Cn1c(O)c(/C=N/c2ncccn2)c(=O)n(C)c1=O	21865*	4	2	4
Cc1c(N2C(=O)CS/C2=N\N=C\c2ccccc2O)c(=O)n(-c2ccccc2)n1C	16255*	-3	?	-3
CCOC(=O)C1=C(C)Nc2ccccc2N=C1N	3870	-2	0	0
CCN(CC)C(=O)C1CCCN(C/C(C)=C/c2ccccc2)C1 (stereo not drawn)	8692	-4	-1	-8
C=CCN1C(=O)C(CC(=O)Nc2ccc(OC)cc2)N(Cc2ccco2)C1=S (stereo not drawn)	22980*	1	?	-1
Cc1nc2c(C(=O)NCCC3=CCCCC3)c[nH]n2c(=O)c1Cl	23190*	-1	2	2
Cc1ccc(C(=O)Nc2nnc(C3CCCCC3)s2)o1	23882*	-4	-1	-4
C=CCN(C(=O)Nc1ccc(F)cc1)C1CC(=O)N(c2ccc(OC)cc2)C1=O (stereo not drawn)	21431*	-6	4	3
SMILES	Autofluor counter	Anthrax LF inh2	BoNT A protease	BoNT-F LC inh
C(=N\Nc1nc(N2CCOCC2)nc(N2CCOCC2)n1)/c1ccncc1	2490	-2	-1	-8
O=C1CCC(C(=O)OCc2ccccc2)N1 (stereo not drawn)	24033*	0	-1	-1
Cn1c(SCC(=O)N2CCCCC2)nnc1-c1ccc(S(=O)(=O)N2CCOCC2)cc1	17538*	-4	-3	-5
Cc1ccc(C)c(N2CCN(S(=O)(=O)c3ccc4c(c3)CCN4C(=O)CCC(=O)O)CC2)c1	5743	6	0	-7
CC(=O)c1ccc(Sc2ccccc2)cc1	22491*	0	2	4
CCOC(=O)c1ccccc1NC(=O)CC(C)CC(=O)O (stereo not drawn)	2485	0	0	-13
COc1ccc(NC(=O)c2cccnc2Nc2ccccc2)cc1	23086*	0	-8	-11
c1ccc2c(c1)nc1n2C2(N3CCOCC3)CCCC2C1N1CCOCC1 (stereo not drawn)	20620*	-2	-1	-4
CCC(CC)CN1CCN=C1N(C)C	3662	-3	-1	5
COc1ccc(Cl)cc1NC(=O)Nn1cnnc1	16503*	-2	0	-2
CC(C(=O)Nc1ccccc1C(=O)N1CCCC1)n1nnc2ccccc21 (stereo not drawn)	21214*	0	-3	-5
Cc1ccc(NC(=O)COc2ccc(S(=O)(=O)N3CCOCC3)cc2)cc1	22684*	-2	1	3
CC(=O)NCCn1c(SCC(=O)NCC2CCCO2)nc2ccccc2c1=O (stereo not drawn)	22103*	-2	-1	-4
Clc1ccccc1CSc1ncn(-c2ccccc2)n1	21905*	2	2	0
CC(=O)Nc1ccc2c(c1)ncn2-c1ccccc1	4327	14	0	6
Nc1c(C(=O)O)nnn1Cc1ccccc1	9524	0	1	2
CCOC(=O)c1c[nH]c2c(C)cc(C)cc2c1=O	20267*	-1	?	-2
O=C(NCc1ccco1)c1cc(-c2ccco2)on1	16474*	-2	?	-2
COc1cc(C(=O)N(Cc2ccco2)Cc2cc3ccccc3[nH]c2=O)cc(OC)c1OC	23180*	-1	?	-4
CC(C)=CCSc1nnc([C@@H](NC(=O)OC(C)(C)C)C(C)C)o1	22591*	-2	?	0
CC[C@]12c3[nH]c4cc(-c5ccco5)ccc4c3CCN1C(=O)[C@@H](CC(=O)NCCCOC)C[C@@H]2C(=O)N1CCN(C(=O)c2ccco2)CC1	3477	-4	0	-7
CCN(CC)S(=O)(=O)c1ccc(N2CCCC2)c(NC(=O)CSCc2c(C)noc2C)c1	3822	1	0	-2
CC(C)CNc1ncnc2c1ncn2[C@H]1CN(Cc2ccc(C(=O)O)cc2)C[C@@H](CO)O1	3818	-2	0	5
O=C(Cn1nnc(-c2ccc(S(=O)(=O)N3CCCC3)cc2)n1)NCC1CCCO1 (stereo not drawn)	22963*	1	-1	-3
CCCc1cc(Nc2cccc(OCC)c2)n2ncnc2n1	10725	-2	0	-5
SMILES	Autofluor counter	Anthrax LF inh2	BoNT A protease	BoNT-F LC inh
COCC(=O)Nc1c(C(=O)Nc2ccccc2OC)oc2ccccc12	23967*	-2	-1	-5
CCN1c2ccccc2S(=O)(=O)c2ccccc21	3485	6	1	-8
COc1cc(C(=O)OCC(=O)Nc2cc(S(=O)(=O)N3CCOCC3)ccc2C)ccc1OCC(C)C	6484	-5	-1	2
Cc1ccccc1N1CCN(CCN2C(=O)CC(=C3c4ccccc4-c4ccccc43)C2=O)CC1	16193*	-2	0	-5
CC(NC(=O)C1CCN(S(=O)(=O)c2ccc3c(c2)NC(=O)CO3)CC1)c1ccccc1 (stereo not drawn)	5600	0	2	4
O=C(Nc1ccc(F)cc1)N1CCCCCC1	5338	2	2	6
Cc1cccc(C)c1NC(=O)CSC(=O)c1sc2ccccc2c1Cl	4753	-24	1	?
Cc1ccc(NC(=O)CSc2nc(-c3ccco3)cc(C(F)(F)F)n2)cc1C	17763*	0	-4	-10
COc1ccc(C(=O)Nn2cnnc2)c(OC)c1	21828*	0	1	0
Cc1ccc2cc(C(c3nnnn3C3CCCC3)N(Cc3ccco3)Cc3cccs3)c(=O)[nH]c2c1 (stereo not drawn)	24754*	-3	-2	-5

Assay outcomes (PubChem)
